This is an account of results in PubChem BioAssay AID449762 (Southern Research Specialized Biocontainment Screening …, 2010).

The structures appear in SMILES notation. Out of some 330,000 compounds screened, about 1,900 (0.58%) were called active. Another 4% or so got no clear call; they are omitted. Rule as the data show it: inconclusive = inhibition above about 70% without an active follow-up result; inactive = below that. Only a sample is shown. Entries with a potency or affinity are not part of this list.

The nature of this assay: M. tuberculosis growth inhibition, HTS (AID 449762).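 Also: bacterial growth assessed after seven days of incubation.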 The conditions noted are these: M. tuberculosis H37Rv growth inhibition, 7H9 media; at 25 µM; hits give high values.
One may read the inhibition as the relative decrease from the control value, in per cent. Take `O=C(NCc1ccccn1)c1cc2c(ccc3ccccc32)oc1=O`: the inhibition is -2.34% (inactive).

Consider `CCOC(=O)N1CCC(N2Cc3cccc(C(=O)Nc4cc(F)ccc4F)c3C2=O)CC1`, for which the inhibition is -1.17% (inactive).

As to `CCOC(=O)c1ccccc1NC(=O)c1cccc2c1C(=O)N(C1CCN(C(=O)OCC)CC1)C2`, the inhibition is -3.66% (inactive).

On to `Cc1ccc(C2C3=C(CCCC3=O)N=C3c4ccccc4C(=O)C32)cc1` (stereo not drawn), for which the inhibition is 4.41% (inactive).

As to `O=C1CCCC2=C1C(c1ccccc1)C1C(=O)c3ccccc3C1=N2` (stereo not drawn), the inhibition is 0.55% (inactive).

As for `CCO[C@@H]1OC(C(=O)NCc2ccccc2)=C[C@H](C)[C@H]1CCCO`, the inhibition was 0.33% (inactive).

Take `CCOC(=O)CSC1=C(C#N)C(c2ccccc2C)C2=C(CCCC2=O)N1` (stereo not drawn): the inhibition is -2.12% (inactive).

With `CCOC(=O)CSC1=C(C#N)C(C)C2=C(CCCC2=O)N1` (stereo not drawn), the inhibition was 10.6% (inactive).

As for `Clc1cccc(CN2CCSCC2)c1Cl`, the inhibition is 5.96% (inactive).

Take `O=C(OCc1ccc(O)cc1)c1c(-c2ccsc2)oc2ccc(N3CCOCC3)cc12`: the inhibition was -0.88% (inactive).

On to `COc1ccc(/C=C/c2c(-c3cccc(C)c3)oc3ccc(N4CCOCC4)cc23)cc1`, for which the inhibition was -2.46% (inactive).

`COc1ccc(-c2noc(-c3ccco3)n2)cc1OC`: the inhibition is -0.61% (inactive).

`COc1ccc(-c2cc(C(=O)O)c3c(C)nn(-c4ccccn4)c3n2)cc1`: the inhibition was 10.2% (inactive).

For the compound `CCOC(=O)c1cc(-c2ccncc2)nc2c1c(C)nn2-c1ccccn1`, the inhibition is 0.76% (inactive).

For the compound `O=C(NC1CCCC1)C(c1ccncc1)N(C(=O)c1csnn1)C1CCCC1` (stereo not drawn), the inhibition was 3.35% (inactive).

Take `Cc1nnsc1S(=O)(=O)c1ccccc1`: the inhibition is -0.59% (inactive).

`Nc1nc(-c2ccc(Cl)cc2)c(S(=O)(=O)c2ccccc2)s1`: the inhibition is -1.98% (inactive).

With `COc1ccc(N(CC(=O)NC2CCCC2)S(=O)(=O)c2c(C)[nH]c(=O)[nH]c2=O)cc1`, the inhibition was -3.45% (inactive).

With `Cc1ccc(OCCNC(=O)CNC(=O)c2ccc(C)cc2)cc1`, the inhibition was 5.29% (inactive).

Take `Cc1cc(CN(C)C(=O)c2cc(COc3ccc(C)c(C)c3)on2)on1`: the inhibition was 7.13% (inactive).

`Cc1ccc(OCc2cc(C(=O)N(C)Cc3nccn3C)no2)cc1C`: the inhibition was 8.06% (inactive).

On to `Nc1c(C(=O)c2ccc(Cl)cc2)oc2ccccc12`, for which the inhibition was -21.2% (inactive).

For the compound `Cc1cc(C)c(NC(=O)C(C)(C)C)c(Cl)c1`, the inhibition is -1.65% (inactive).

Take `COc1ccc(C(CNC(=O)C(C)(C)Oc2ccc(Cl)cc2)N2CCCC2)cc1` (stereo not drawn): the inhibition is -9.42% (inactive).

Take `COc1ccc(C(CNC(=O)C(C)(C)Oc2ccc(Cl)cc2)N2CCCCC2)cc1` (stereo not drawn): the inhibition is -12.8% (inactive).

With `CCN(CC)S(=O)(=O)c1ccc(NC(=O)c2ccc(Cl)nc2)cc1`, the inhibition was 4% (inactive).

In the case of `O=C(O)c1ccccc1/C=N/Nc1ccc(S(=O)(=O)N2CCCC2)cc1[N+](=O)[O-]`, the inhibition was -1.83% (inactive).

`COc1ccc(Cc2nc3ccc(C(=O)N(C)C(C)c4nccs4)cc3o2)cc1` (stereo not drawn): the inhibition is 1.57% (inactive).

Consider `COc1ccc(-c2ccc([C@H]3[C@H]4C=CC[C@@H](C)[C@@H]4C(=O)N3Cc3ccccc3)c(F)c2)cc1C`, for which the inhibition was -3.73% (inactive).

For `CCC(C)n1ncn(-c2ccc(N3CCN(c4ccc(OCC5COC(Cn6cncn6)(c6ccc(Cl)cc6Cl)O5)cc4)CC3)cc2)c1=O` (stereo not drawn), the inhibition was -3.37% (inactive).

Take `CC1(c2ccc(Cl)cc2Cl)OCC(Cn2ccnc2)O1` (stereo not drawn): the inhibition is -2.41% (inactive).

Regarding `FC(F)(F)c1cc(N2CCNCC2)c2ccccc2n1`, the inhibition was 4.5% (inactive).

In the case of `COc1ccc2cc(S(=O)(=O)NCc3cccnc3)ccc2c1`, the inhibition is -6.19% (inactive).

For the compound `c1ccc(OCc2nnc(-c3ccccc3)o2)cc1`, the inhibition is 3.84% (inactive).

Turning to `Oc1ccccc1-c1nnc(COc2ccc(Cl)cc2Cl)o1`, the inhibition was 2.32% (inactive).

As to `Cc1ccccc1C(=O)Nc1cccc(-c2cn3ccccc3n2)c1`, the inhibition is 35.7% (inactive).

Take `O=C(O)CCC(=O)Nc1nnc(C(F)(F)F)s1`: the inhibition is 5.81% (inactive).

As for `Cc1nnc(NC(=O)CCC(=O)NC2CCCCCCC2)s1`, the inhibition is 2.33% (inactive).

For the compound `CC(=O)c1cccc(S(=O)(=O)NCCC(=O)NC2CCCCCC2)c1`, the inhibition is 2.95% (inactive).

Turning to `CCN(CC)S(=O)(=O)c1ccc(NC(=O)c2ccc(Sc3nncn3C)c([N+](=O)[O-])c2)cc1`, the inhibition is 3.9% (inactive).

On to `COCCn1c(O)c(/C=N/NC(=O)CSC(=S)N2CCCC2)c(=O)[nH]c1=S`, for which the inhibition was -6.24% (inactive).

Consider `CCOc1ccccc1NC(=O)C1CCCN(c2c(CC)c(C)nc3ncnn23)C1` (stereo not drawn), for which the inhibition is 3.2% (inactive).

As to `CCN(c1cccc(C)c1)S(=O)(=O)c1nnc(NC(=O)c2ccco2)s1`, the inhibition was -5.15% (inactive).

In the case of `Cc1csc(NC(=O)c2c(O)c3c(n(CC(C)C)c2=O)CCCC3)n1`, the inhibition is 65.9% (inactive).

On to `CC(C)Cn1c2c(c(O)c(C(=O)Nc3nccs3)c1=O)CCCC2`, for which the inhibition was 8.72% (inactive).

In the case of `CC(=C1C(=O)c2ccccc2C1=O)N1CCN(c2ccc(F)cc2)CC1`, the inhibition was -0.18% (inactive).

Regarding `O=C(O)c1ccccc1SSc1ccccc1C(=O)O`, the inhibition is -0.04% (inactive).

`CCC(Sc1ccccc1C(=O)O)C(=O)O` (stereo not drawn): the inhibition was 5.4% (inactive).

Consider `COc1ccc(CN2CCN(Cc3cccc(Oc4ccccc4)c3)CC2)c(OC)c1OC`, for which the inhibition was 22.7% (inactive).

With `Cn1c(C(=O)N2CCCC(C(=O)NCCCSC3CCCCC3)C2)cc2sccc21` (stereo not drawn), the inhibition is 67.2% (inactive).

For `Cc1cc(C)n2nc(N)c(N=Nc3ccc(Cl)cc3)c2n1`, the inhibition was 5.04% (inactive).

Consider `Cc1cc(C)n2nc(N)c(N=Nc3ccc4c(c3)OCO4)c2n1`, for which the inhibition is 1.48% (inactive).

In the case of `CC(C)CNC(=S)N(CCN(C)C)Cc1cc2cc3c(cc2[nH]c1=O)OCCO3`, the inhibition is -7.36% (inactive).

Take `COc1ccc(OC)c(NC(=O)CSc2nncc(=O)n2N)c1`: the inhibition is -3.14% (inactive).

Take `CC(=O)N1CC(C)Sc2ccc(S(=O)(=O)NC3CCCCC3)cc21` (stereo not drawn): the inhibition is 0.78% (inactive).

As for `NC(=O)NCC(=O)N1CCC(C(O)(c2ccccc2)c2ccccc2)CC1`, the inhibition was -4.38% (inactive).

Turning to `COc1ccc(Cc2nnc(SCC(=O)N3CCc4ccccc4C3)o2)cc1`, the inhibition was -4.27% (inactive).

Regarding `COc1ccc(-c2nnc(SCC(=O)N3CCCC3)o2)cc1`, the inhibition is -2.88% (inactive).

For the compound `Cc1cccc(C)c1OCCOC(=O)c1cccc(S(=O)(=O)N2CCOCC2)c1`, the inhibition was -2.97% (inactive).

Consider `COc1cccc(C(=O)OCC(=O)N2CCc3ccccc3C2)c1OC`, for which the inhibition is -0.41% (inactive).

In the case of `Cc1cccc(C(=O)OCC(=O)N2CCCCCC2)c1O`, the inhibition is 20.7% (inactive).

For the compound `COc1ccccc1N1CCN(S(=O)(=O)c2ccc(Br)s2)CC1`, the inhibition is -5.24% (inactive).

With `Cc1c(Cl)cccc1NC(=O)Nc1cc(C(C)(C)C)nn1C`, the inhibition was 2.96% (inactive).

As to `Cn1nc(C(C)(C)C)cc1NC(=O)Nc1ccc(Cl)cc1`, the inhibition was 6.33% (inactive).

`CC(C)c1ccc(OCC(O)CNC(C)c2ccccc2)cc1` (stereo not drawn): the inhibition was 15.1% (inactive).

For the compound `COc1ccc(OCC(O)CNC(C)c2ccccc2)cc1` (stereo not drawn), the inhibition was -6.83% (inactive).

As for `C[C@H](NC(=O)C1CC(=O)N(c2ccc3c(c2)OCCO3)C1)C(=O)NCc1ccco1` (stereo partly drawn), the inhibition was 0.57% (inactive).

Regarding `Cc1ccc(-n2nc3c(N4CCC(C(=O)NCCc5ccccc5C)CC4)nnc(C)c3c2C)cc1`, the inhibition was 5.89% (inactive).

Turning to `COc1ccc(-n2nc3c(N4CCC(C(=O)NCc5ccccc5C)CC4)nnc(C)c3c2C)cc1`, the inhibition was 8.33% (inactive).

`COC(CNC(=O)CNC(=S)N(CCCN1CCOCC1)Cc1cccs1)OC`: the inhibition is 12.5% (inactive).

With `Cc1nc(Nc2ccc(Br)cc2Br)c([N+](=O)[O-])c(=O)[nH]1`, the inhibition is 0.85% (inactive).

`CCc1cc2c(Sc3nc4ccccc4s3)ncnc2s1`: the inhibition was 11.1% (inactive).

Regarding `Cc1sc2ncnc(Sc3nc4ccccc4s3)c2c1C`, the inhibition is -4.93% (inactive).

For `Cc1nc(-c2ccc(S(=O)(=O)Oc3ccccc3Cl)s2)cs1`, the inhibition is 4.35% (inactive).

Turning to `O=C(COc1ccc(S(=O)(=O)N2CCOCC2)cc1)N1CCCCCC1`, the inhibition is -3.92% (inactive).

For `COc1ccccc1-c1cc(C(=O)N2CCN(c3ccccc3)CC2)no1`, the inhibition was -4.77% (inactive).

In the case of `COc1ccc(NS(=O)(=O)c2ccc(C)c(C(=O)NNC(=O)c3ccccc3O)c2)cc1`, the inhibition is 5.14% (inactive).

As for `CC(C)(C)c1ccc(C(=O)N2CCN(Cc3ccccc3)CC2)cc1`, the inhibition was 4.6% (inactive).
